Test results published in PubChem BioAssay AID651705 (Broad Institute, 2012).
Screen size: about 1,200 compounds; about 620 (52%) were called active.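 The calls were made as follows: active = every separate test run was called active for a drop in luminescence, with AC50 within twice the top valid dose (actives reach about 71 µM in these data); inconclusive = the separate test runs disagree in their calls; inactive = all runs inactive, including signal change in the wrong direction.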 So high a share suggests a set chosen from earlier hits. Only a sample is shown.

Assay: AlphaScreen signal interference compounds, dose response, artefact control for ARNT-TACC3 interaction inhibitor project, biochemical, luminescence, cherry-pick (AID 651705)
Conditions: His-ARNT PASB-GST AlphaScreen artifact counter-screen; series mostly up to 68 µM
With `c1ccc(-c2nnc(-c3ccccn3)nc2Nc2nc3ccccc3s2)cc1` the AC50 was 1.9 µM (active).
With `CC(=O)/C(=N\Nc1ccc(Cl)cc1Cl)Sc1cccc2cccnc12` the AC50 was 7.85 µM (active).
With `CCN(CC)CCOc1ccc2c(c1)C(=NNC(=O)c1ccccn1)c1cc(OCCN(CC)CC)ccc1-2` the AC50 was 69.6 µM (active).
In the case of `O=C1c2cccc3cccc(c23)C(=O)N1CCCCCc1n[nH]c(=S)o1`, the AC50 is reported as “inactive”.
For `COc1cc(C2C(C#N)=C(N)Oc3n[nH]c(-c4ccccn4)c32)cc(OC)c1OC` (stereo unspecified), the AC50 was “inactive”.
In the case of `Cn1c(=NC(=O)c2cnccn2)sc2ccccc21`, the AC50 is reported as “inactive”.
With `Oc1ccc(Br)cc1/C=N/Nc1ccccn1` the AC50 was 56.5 µM (active).
In the case of `CCn1cc(/C=C2/SC(=S)NC2=O)c(C)n1`, the AC50 is reported as “inactive”.
In the case of `O=C(CN1C(=O)COc2ccccc21)Nc1ccc(F)cc1`, the AC50 is reported as 13.5 µM (active).
With `O=C(Nc1cnc2ccccc2c1)c1cc(-c2ccccc2)on1` the AC50 was “inactive”.
In the case of `C[C@@H]1CN([C@H](C)CO)C(=O)Cc2cc(NC(=O)Nc3cccc4ccccc34)ccc2O[C@@H]1CN(C)Cc1ccc(C(=O)O)cc1`, the AC50 is reported as “inactive”.
For `Cc1ccc(S(=O)(=O)n2oc(=O)c(C3CCCCC3)c2N)cc1`, the AC50 was 42.3 µM (active).
In the case of `Cc1c(CC(=O)NCCCCCC(=O)O)c(=O)oc2cc3occ(-c4ccccc4)c3cc12`, the AC50 is reported as “inactive”.
For `O=C(CSc1ccc(-c2ccccn2)nn1)Nc1ccccc1`, the AC50 was 10.4 µM (active).
With `Cn1c(-c2ccccc2)cnc1NC(=O)c1cc(-c2ccccc2)on1` the AC50 was 40.5 µM (active).
With `Oc1cccc(/C=N/Nc2ccc(Cl)nn2)c1O` the AC50 was 10.2 µM (active).
For `CCN(/N=C/c1ccccc1)c1cc(=O)n(C)c(=O)[nH]1`, the AC50 was “inactive”.
For `CN(c1ccc(C(=O)N2CCc3ccccc3C2)cc1)S(C)(=O)=O`, the AC50 was “inactive”.
For `COc1ccc(Cc2nnc(N/N=C/c3ccccc3O)[nH]c2=O)cc1OC`, the AC50 was 6.44 µM (active).
For `Cc1c(CC(=O)NCC(=O)NCC(=O)O)c(=O)oc2cc3oc4c(c3cc12)CCCC4`, the AC50 was “inactive”.
For `CC(C(=O)Nc1ccc(O)c(C(=O)O)c1)N1C(=O)/C(=C/c2cccs2)SC1=S` (stereo unspecified), the AC50 was “inactive”.
With `C/C(=N\NC(=O)Cc1ccc(Cl)cc1)c1ccccn1` the AC50 was 59.3 µM (active).
With `Cc1ccccc1CSc1nnc(-c2ccccn2)n1N` the AC50 was “inactive”.
For `CCOc1cc(N2CCOCC2)c(OCC)cc1NC(=O)COc1cccc2cccnc12`, the AC50 was 36.5 µM (active).
With `CCN1CCN(C(c2cccnc2)c2cc(Cl)c3cccnc3c2O)CC1` (stereo unspecified) the AC50 was 23.8 µM (active).
With `COc1ccc2ccccc2c1CNCc1ccccn1` the AC50 was “inactive”.
In the case of `Cc1c(NC(=O)CSc2cccc3cccnc23)c(=O)n(-c2ccccc2)n1C`, the AC50 is reported as 32.1 µM (active).
For `O=C(CN1C(=O)C2C3C=CC(C3)C2C1=O)Nc1nc(-c2ccccn2)cs1` (stereo unspecified), the AC50 was 47.6 µM (active).
With `C[C@@H]1CN([C@@H](C)CO)C(=O)c2cc(NS(=O)(=O)c3cccs3)ccc2O[C@H]1CN(C)CC1CCCCC1` the AC50 was “inactive”.
In the case of `O=C(N[C@@H]1CC[C@H](CCn2cc(-c3ccccn3)nn2)O[C@@H]1CO)c1ccccc1`, the AC50 is reported as 37.6 µM (active).
For `CC[C@]1(O)CC2CN(CCc3c([nH]c4ccccc34)[C@@](C(=O)OC)(c3cc4c(cc3OC)N(C=O)[C@H]3[C@@](O)(C(=O)OC)[C@H](OC(C)=O)[C@]5(CC)C=CCN6CC[C@]43[C@@H]65)C2)C1` (stereo partly specified), the AC50 was “inactive”.
With `Oc1c(CN2CCN(c3ccc(F)cc3)CC2)cc(Cl)c2cccnc12` the AC50 was 10.2 µM (active).
In the case of `Cc1ccc(NC(=O)c2cc(-c3ccccc3)on2)cn1`, the AC50 is reported as “inactive”.
For `COCCNC(=O)Cn1cc(C(=O)c2cccs2)c2ccccc21`, the AC50 was “inactive”.
For `CCN(C(=O)Cc1nc(N)n[nH]1)C1(C(=O)Nc2ccccc2)CCCCC1`, the AC50 was “inactive”.
In the case of `O=C(NCCCn1ccnc1)c1cc(-c2ccccc2)on1`, the AC50 is reported as “inactive”.
For `c1ccc(-c2cn3c(n2)CCc2ccc4cccnc4c2-3)cc1`, the AC50 was “inactive”.
For `O=C(COc1ccccc1F)Nc1nc(-c2ccccn2)cs1`, the AC50 was 54.1 µM (active).
For `CC(NC(=O)c1ccco1)C(=O)Nc1nc(-c2ccccn2)cs1` (stereo unspecified), the AC50 was 31.7 µM (active).
With `O=S(=O)(c1ccccc1)N1C[C@@H]2[C@H](c3ccccc31)[C@H](CO)N2Cc1ccccn1` the AC50 was 65.5 µM (active).
With `COc1ccccc1Nc1nc(N)nc(CN(C)C2CCCCC2)n1` the AC50 was “inactive”.
For `CCOC(=O)c1ccc(Nc2cc3ccccc3c(=O)[nH]2)cc1`, the AC50 was “inactive”.
With `CCOC(=O)N1CCN(C(c2cccnc2)c2ccc3cccnc3c2O)CC1` (stereo unspecified) the AC50 was 18 µM (active).
With `CCN(CC)c1ccc(/C=N/NC(=O)c2cnccn2)c(O)c1` the AC50 was “inactive”.
For `O=S(=O)(N[C@@H]1CC[C@@H](CCn2cc(-c3ccccn3)nn2)O[C@@H]1CO)c1cccc(Cl)c1`, the AC50 was 41.9 µM (active).
With `COC(=O)CC1=NN(c2nc(C)cc(C)n2)C(=O)C1` the AC50 was “inactive”.
